One test relates to NIH3T3. Kind of test: Cytotoxic Profiling of Annotated Libraries Using Quantitative High-Throughput Screening (AID 1296008). Further: nearly all actives have a fitted effect of over 60% in size. Particulars: Five cell lines viability, CellTiter-Glo ATP luminescence, 48-72 h; max response: active compounds read low. An outline of the steps:
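Compounds were pin-transferred onto cells and incubated 48 or 72 hr at 37 degree Celsius, 95% humidity. CellTiter-Glo was added, plates sat 10 min at room temperature, then ATP-coupled luminescence was imaged as the viability read-out.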
(In general: In ATP-based viability assays light output follows the ATP content of the culture.)

A further test relates to MCC-13. Kind of test: qHTS assay to identify novel small-molecules to repurpose for Merkel cell carcinoma treatment (AID 1296009). Further: nearly all actives have a fitted effect of over 60% in size. The conditions noted are these: MCC and control cell lines, CellTiter-Glo viability, 72 h; series mostly up to 46 µM. In a few lines: (§1)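 Cells exposed to NPC (8-point) and MIPE (11-point) compound dilutions for 72 hr at 37 degree celsius; viability read by CellTiter-Glo luminescence, normalized to no-cell and DMSO in-plate controls.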

A further test deals with MCC-26. The test is described as above. Particulars: MCC and control cell lines, CellTiter-Glo viability, 72 h; series mostly up to 46 µM. In a few lines: as §1
The next test concerns MKL-1. The test is described as above. The conditions noted are these: MCC and control cell lines, CellTiter-Glo viability, 72 h; series mostly up to 46 µM. An outline of the steps: as §1
Another test deals with MKL-2. The test is described as above. The conditions noted are these: MCC and control cell lines, CellTiter-Glo viability, 72 h; series mostly up to 46 µM. An outline of the steps:
as §1

In another test the test system is UISO. Described as above. The conditions noted are these: MCC and control cell lines, CellTiter-Glo viability, 72 h; series mostly up to 46 µM. An outline of the steps: as §1
The next test concerns WaGa. The test is described as above. Particulars: MCC and control cell lines, CellTiter-Glo viability, 72 h; series mostly up to 46 µM. An outline of the steps:
as §1

A further test concerns C33A. Kind of test: Primary qHTS to identify gynecologic anti-cancer compounds using libraries of approved drugs and bioactive compounds (AID 1345084). Further: nearly all actives have a fitted effect of over 55% in size. The conditions noted are these: Gynecologic cancer cell panel viability, ATPlite luminescence, 48 h; series mostly up to 57.5 µM. In a few lines: (§2)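 Cells, 1,000 per well, were allowed to settle for 16 h at 37 C before compound addition. Five concentrations were tested for 48 h, and viability was read by ATPlite luminescence after 15 min at room temperature.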
In general terms: Quantitative high-throughput screening tests each substance at several concentrations.

The next test concerns CASKI. The description is as above. The conditions noted are these: Gynecologic cancer cell panel viability, ATPlite luminescence, 48 h; series mostly up to 57.5 µM. An outline of the steps:
as §2

Another test relates to Es-2. The description is as above. The conditions noted are these: Gynecologic cancer cell panel viability, ATPlite luminescence, 48 h; series mostly up to 57.5 µM. In a few lines: as §2
Another test relates to HeLa. The test is described as above. Particulars: Gynecologic cancer cell panel viability, ATPlite luminescence, 48 h; series mostly up to 57.5 µM. In a few lines: as §2
The test system of test [1] is Hek293T. The test is described as above. Particulars: Gynecologic cancer cell panel viability, ATPlite luminescence, 48 h, control line for the selectivity index; series mostly up to 57.5 µM. An outline of the steps: as §2
A further test deals with JEG-3. The description is as above. The conditions noted are these: Gynecologic cancer cell panel viability, ATPlite luminescence, 48 h; series mostly up to 57.5 µM. In a few lines: as §2
A further test has as its system OV90. Described as above. The conditions noted are these: Gynecologic cancer cell panel viability, ATPlite luminescence, 48 h; series mostly up to 57.5 µM. An outline of the steps:
as §2

A further test has as its system PA-1. The description is as above. The conditions noted are these: Gynecologic cancer cell panel viability, ATPlite luminescence, 48 h; series mostly up to 57.5 µM. In a few lines:
as §2

A further test concerns SKOV3. Described as above. Particulars: Gynecologic cancer cell panel viability, ATPlite luminescence, 48 h; series mostly up to 57.5 µM. In a few lines: as §2
The subject of a further test is CAOV3. The description is as above. The conditions noted are these: Gynecologic cancer cell panel viability, ATPlite luminescence, 48 h; series mostly up to 57.5 µM. An outline of the steps: as §2
In test [2] the test system is HEK293T. Kind of test: qHTS assay to identify novel small-molecules to repurpose for Merkel cell carcinoma treatment (AID 1296009). Further: nearly all actives have a fitted effect of over 60% in size. Particulars: MCC and control cell lines, CellTiter-Glo viability, 72 h; at 44.8 µM (top of the series) unless noted. In a few lines:
as §1

Records with an inconclusive call do not appear. A number with no mark means an inactive call. The source made the active and inactive calls. The call rests on the fitted dose curve; in most records, active means well fitted curve in the direction sought with a large enough effect; inconclusive means small, poorly fitted or top-dose-only effect, or another doubt; inactive means no such curve, though single readings can be large; an effect the other way counts as inactive or inconclusive.
On the % scale 0 is the no-effect control and ±100 the full control effect; potency means the concentration at half of the fitted maximal effect.

In the case of `CCCCCCCCCCCCOCCO`, in the test on NIH3T3, the max response was 1.59%. Also, the Potency result in the test on MCC-13, in the test with MCC-26, with MKL-1, in the test with MKL-2, in the test on UISO and in the test with WaGa was “inactive” each time. The Potency entry with C33A, in the test on CASKI, in the test on Es-2, with HeLa, with Hek293T [1] and with JEG-3 was “inactive” throughout. Moreover, the Potency entry in the test on OV90, in the test on PA-1 and in the test on SKOV3 was “inactive” throughout.
For `Cc1c(Nc2ncccc2C(=O)O)cccc1C(F)(F)F`, the max response in the test with NIH3T3 was -21.5%. In addition, the Potency entry in the test on MCC-13, with MCC-26, in the test with MKL-1, in the test on MKL-2, with UISO and in the test with WaGa was “inactive” each time. For the same compound, the Potency result in the test with C33A, in the test on CASKI, in the test with Es-2, in the test with HeLa, in the test on Hek293T [1] and in the test with JEG-3 was “inactive” in each case. The Potency result with OV90, in the test with PA-1 and in the test with SKOV3 was “inactive” in each case.
Take `O=C(O)c1ccccc1Nc1cccc(C(F)(F)F)c1`: in the test with NIH3T3, the max response is -2.26%. Further, the Potency entry in the test on MCC-13, in the test on MCC-26, in the test on MKL-1, with MKL-2, in the test with UISO and in the test on WaGa was “inactive” in each case. Further, the Potency entry in the test on C33A, in the test with CAOV3, with CASKI, with Es-2, in the test with HeLa and in the test on Hek293T [1] was “inactive” each time. In addition, the Potency result in the test with JEG-3, in the test with OV90 and with PA-1 was “inactive” throughout.
In the case of `Cc1nc2ccccc2n1Cc1ccc(Cl)cc1`, the max response in the test on NIH3T3 was -22.4%. For the same compound, the Potency result with MCC-13, with MCC-26, with CAOV3, in the test on HeLa and with JEG-3 was “inactive” each time. The Potency is 8.91 µM (active) with OV90 and 3.98 µM (active) in the test with SKOV3.
For `CC1(C)[C@@H](O)CC[C@]2(C)[C@H]3C(=O)C=C4[C@@H]5C[C@@](C)(C(=O)O)CC[C@]5(C)CC[C@@]4(C)[C@]3(C)CC[C@@H]12`, the max response in the test on NIH3T3 was -0.299%. Also, the compound was called inactive in the test with HEK293T [2]. Further, the Potency result in the test on C33A, in the test on CASKI, in the test on Es-2, in the test with HeLa, with Hek293T [1] and in the test on JEG-3 was “inactive” throughout. Besides, the Potency result in the test with OV90 and with PA-1 was “inactive” throughout. Besides, in the test with SKOV3, the Potency was 3.16 µM (active).
Turning to `CN(C)c1ccc(C(=C2C=CC(=[N+](C)C)C=C2)c2ccccc2)cc1`, the Potency was 0.237 µM (active) in the test on NIH3T3; 0.0376 µM (active) with MCC-13; 0.0376 µM (active) in the test on MKL-1; 0.0133 µM (active) in the test on MKL-2; 0.0668 µM (active) with UISO; 2 µM (active) in the test with C33A. For the same compound, the Potency in the test on Es-2 is 1.78 µM (active); in the test with HeLa it was 2.51 µM (active); in the test on Hek293T [1], 2.51 µM (active); in the test on OV90, 11.2 µM (active); in the test on PA-1 it was 1.26 µM (active); in the test with SKOV3, 1.12 µM (active).
For the compound `c1ccc2sc(SSc3nc4ccccc4s3)nc2c1`, the max response with NIH3T3 was 3.25%. In addition, the Potency entry with MCC-13, with MCC-26, in the test with MKL-1, with MKL-2, in the test on UISO and in the test on WaGa was “inactive” each time. In addition, the Potency entry in the test on C33A, in the test on CASKI, with Es-2, with HeLa, in the test on Hek293T [1] and with JEG-3 was “inactive” each time. Further, the Potency result in the test on OV90, in the test on PA-1 and in the test on SKOV3 was “inactive” each time.
As to `N=C1N=C(N)c2cc3ccccc3cc21`, the Potency was 10.9 µM (active) with NIH3T3; 43.3 µM (active) in the test on MCC-13; 38.6 µM (active) with MKL-1; 24.3 µM (active) in the test on MKL-2; 24.3 µM (active) in the test with UISO; 31.6 µM (active) in the test with CASKI. Moreover, the Potency in the test on Hek293T [1] was 39.8 µM (active); in the test with PA-1 it was 35.5 µM (active).
As to `CCC1C(=O)OCC1Cc1cncn1C` (centres undefined), in the test on NIH3T3, the max response was -5.1%. Besides, the Potency result in the test on MCC-13, with MKL-1, with MKL-2, in the test on UISO, with WaGa and in the test on C33A was “inactive” each time. The Potency entry in the test on CAOV3, with CASKI, with Es-2, in the test on HeLa, in the test with Hek293T [1] and with JEG-3 was “inactive” throughout. Moreover, the Potency entry in the test on OV90, in the test with PA-1 and with SKOV3 was “inactive” in each case.

Values taken from PubChem BioAssay (NCATS).
